Assay outcomes deposited in PubChem BioAssay by National Center for Advancing Translational Sciences (NCATS).
HepG2 viability = kills HepG2 cells in TGF-b inhibitor counter-screen; Potency, µM (doses to about 46.1 µM), for the others: top-dose activity change, negative = cytotoxicity, actives largely listed as cytotoxic; 410,000 tested, 0.76% active; AID 588856; HepG2 CAGA-GFP viability, ATP luminescence, 18 h
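HepG2 CAGA-GFP cells (1000/well, DMEM with 1% FBS) received compound, then TGF-beta at 500 pg/mL final, and were incubated 18 hours at 37 degrees C. Viability was read by CellTiter-Glo luminescence. Media-only wells were set as complete cell-killing and DMSO as no toxicity.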
KB-V1 MDR tox = kills drug-selected multidrug resistant KB-V1 cells. KB-V1 MDR cells viability, CellTiter-Glo, 72 h. Potency, µM (top dose mostly 46.1 µM), actives largely listed as cytotoxic. 400,000 tested, 3.4% active. AID 1347076; note: % is set by controls: 0 for no effect and ±100 for the full control effect; nearly all actives have a fitted effect of over 60% in size
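Luminescent ATP read-out (CellTiter-Glo, 10 min) measures survival of drug-selected KB-V1 MDR cells after 72 h, 37 degrees C compound exposure. Medium: phenol-red-free DMEM, 10% FBS. Values from fitted concentration-response curves.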
KB-3-1 cytotox = KB-3-1 parental cell cytotoxicity; KB-3-1 viability, CellTiter-Glo ATP luminescence, 72 h; Potency, µM (highest dose often 46.1 µM), usual class: cytotoxic; 400,000 tested, 1.4% active; note: % is set by controls: 0 for no effect and ±100 for the full control effect; nearly all actives have a fitted effect of over 60% in size
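Parental KB-3-1 viability, qHTS format: 72 h compound exposure, 37 °C; CellTiter-Glo; media-only wells and DMSO plates as controls; concentration-effect fits on corrected data.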
HT1080 IDH1KD tx = HT-1080 IDH1 knockdown cell toxicity (counter line). HT-1080 IDH1 knockdown viability, ATP luminescence, 48 h. Potency, µM (doses to about 46.1 µM), for the others: top-dose activity, negative = toxicity, most hits filed as cytotoxic. 360,000 tested, 2% active;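 note: 0% = DMSO wells and -100% = cell-free medium wells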
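Knockdown cells (IDH1KD HT-1080) received compounds 2 h after plating at 750 cells/well and were kept 48 h at 37 °C in 5% FBS RPMI. A CellTiter-Glo luminescence read gave % activity for curve fitting.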
HT1080-NT tox = kills 2HG-producing HT-1080-NT fibrosarcoma cells. HT-1080-NT fibrosarcoma viability, CellTiter-Glo ATP luminescence, 48 h. Potency, µM (doses to about 46.1 µM), for the others: top-dose activity, negative = less viability, actives largely listed as cytotoxic. 360,000 tested, 1.6% active;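 note: NT is the 2HG producing partner of a matched IDH1 knockdown line; 0% = DMSO-treated cells and -100% = media-only wells without cells; nearly all actives have a fitted effect of over 55% in size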
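Fibrosarcoma NT cells, 750 per well in 5% FBS RPMI, were exposed to compound for 48 hours. Viability: CellTiter-Glo luminescence.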
TGFb SMAD3 inh = TGF-b pathway inhibition; 410,000 tested, 1.2% active; HepG2 CAGA-GFP TGF-b/SMAD3 reporter, GFP fluorescence, 18 h; TGF-beta stimulated, 500 pg/mL final; AID 588855; Potency, µM (titrated, usually from 46.1 µM), without a hit: at the highest dose activity, negative = inhibition, actives largely listed as inhibitors; note: % is set by controls: 0 for no effect and ±100 for the full control effect; nearly all actives have a fitted effect of over 65% in size
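Inhibition was scored as loss of TGF-beta-induced (500 pg/mL final, 18 hours, 37 degrees C) GFP in HEPG2 cells carrying a CAGA-GFP reporter, in DMEM with 1% FBS. Well GFP was summed per cell; Activity was normalised to unstimulated and stimulated DMSO wells, then concentration-response fitting.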
Numbers without * were called inactive; i = inactive; ? = inconclusive; nt = no result shown; [ ] = remark or other dose. The list is not random: actives were taken first. Their share in the collection is about 6.6%. Calls come from the whole dose curve; as a rule, active = well fitted curve in the direction sought with a large enough effect; inconclusive = small, poorly fitted or top-dose-only effect, or another doubt; inactive = no such curve, though single readings can be large; an effect the other way counts as inactive or inconclusive. Potency is the fitted concentration of half-maximal effect.

SMILES	HepG2 viability	KB-V1 MDR tox	KB-3-1 cytotox	HT1080 IDH1KD tx	HT1080-NT tox	TGFb SMAD3 inh
O=C(CCNC(=O)c1ccc(Br)cc1)NC1CCCCCC1	-38%	16µM*	i	-15%	0%	0%
Cn1c(SCc2ccccc2)nnc1-c1cccs1	5%	i	i	24%	21%	3%
O=C(c1cccs1)N(Cc1cccc(F)c1)C1CCS(=O)(=O)C1 (configuration not stated)	3%	i	i	15%	0%	1%
CC1CCc2c(sc(NC(=O)c3cccs3)c2C(=O)O)C1 (configuration not stated)	-16%	i	10µM*	?	?	0%
COc1ccc(NC(=O)CSc2oc(-c3ccc(F)cc3)nc2S(=O)(=O)c2ccc(C)cc2)c(OC)c1	-6%	i	i	nt	nt	-30%
N#C/C(=C\c1cccnc1)c1nc2ccccc2[nH]1	6%	23µM*	?	?	?	8%
Cc1cc(=O)n(C)c(=O)n1CCCCCCOc1cccc([N+](=O)[O-])c1	-5%	7.3µM*	?	1%	13%	-9%
COc1ccccc1OCC(=O)NNC(=O)Nc1ccc(Cl)cc1	2%	10µM*	18µM*	5.8µM*	18µM*	-23%
Cc1ccc2c(c1)/C(=N/OS(=O)(=O)c1ccccc1)CCS2	3%	?	i	5%	1%	?
COc1ccc(NC(=O)c2cn3c4c(ccc(Cl)c4c2=O)OC(C)C3)cc1OC (configuration not stated)	-2%	i	i	nt	nt	0%
CC1CC(C)CN(C(C(=O)NC2CCCCC2)c2cc3ccccc3o2)C1 (configuration not stated)	-24%	i	i	?	?	16µM*
C=C(C)CSc1nnc2[nH]c(=O)cc(N)n12	-2%	18µM*	16µM*	0%	-6%	-4%
O=C1[C@@H](Oc2ccccc2)[C@@H](c2cccnc2)N1c1ccccc1	-19%	i	i	21µM*	?	-16%
C=CCNC(=O)/C(C#N)=C/c1cc(Br)ccc1OC	-37%	i	i	?	21µM*	-25%
CC1CCc2c(sc3nnn(CC(=O)Nc4ccccc4Cl)c(=O)c23)C1 (configuration not stated)	-7%	i	i	nt	nt	-6%
CC(=O)n1c(Cl)c(NC(=O)CCl)c2ccccc21	-45%	i	?	7.1µM*	5.6µM*	?
O=C(CNC(=O)c1ccc2c(c1)OCO2)N/N=C(Br)/C=C/c1ccccc1	17%	i	?	15µM*	?	-12%
CCN(CC)C(=O)c1ccc(S(=O)(=O)N2CCC(c3nc4ccccc4s3)CC2)cc1	-23%	7.3µM*	21µM*	-16%[9.24 µM]	?	-16%
OCCCCNCc1ccc(OCc2ccc(Cl)cc2Cl)cc1	10µM*	i	i	?	?	?
N#CC(C#N)=C1C=CC=CN1/C(=C\c1ccco1)C(=O)c1ccc(Br)cc1	13µM*	i	?	-12%	-4%	3.2µM*
N#CC1=C(N)NC(SCC(=O)Nc2ccc(Br)cc2)=C(C#N)C12CCCCC2	-79%	i	i	?	?	18µM*
Cc1ccsc1C(=O)N1CCC1(C)C(=O)NS(=O)(=O)c1ccccc1 (configuration not stated)	15%	i	i	-6%	15%	2%
COc1ccc2nc(SCc3cccc(C)c3)nc(C)c2c1	3%	16µM*	i	?	18%	-3%
